A number with no mark means an inactive call. Records with an inconclusive call do not appear. Where a call stands in place of a potency, no number is given. Activity calls are given as the source filed them. Unless noted, calls come from the whole dose curve; as a rule, active = well fitted curve in the direction sought with a large enough effect; inconclusive = small, poorly fitted or top-dose-only effect, or another doubt; inactive = no such curve, though single readings can be large; an effect the other way counts as inactive or inconclusive.
What was measured:
[1] = target: Cytochrome P450 1A2 (Homo sapiens) (UniProt P05177); experiment: p450-cyp1a2 (AID 410; calls by dose curve; note: potency is the fitted concentration of half-maximal effect)
In short: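 Read-out is luminescence from luciferin produced by CYP1A2 demethylation of Luciferin-ME (100uM, at Km). Detection reagent stopped the 60 min NADPH-dependent reaction; signals were normalized to 57 uM furafylline.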

[2] = target: Glucocorticoid receptor (Homo sapiens) (UniProt P04150); experiment: GR-GFP Redistribution (AID 450;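 active = compounds whose dose series gives a full or clear partial fitted curve of increased nuclear translocation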; note: potency is the fitted concentration of half-maximal effect); settings: U2OS GR-GFP nuclear translocation, laser cytometry, 2 h
[3] = target: Glucocorticoid receptor (Homo sapiens) (UniProt P04150); experiment: GR-EFC Redistribution (AID 451; calls by dose curve; note: potency is the fitted concentration of half-maximal effect); settings: CHO-K1 GR-EFC translocation, beta-gal luminescence, 2 h
In short: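 Translocation of GR-ED fusion to nuclear EA restores b-gal, read by luminescence after 1 h room-temperature detection. Engineered CHO-K1 biosensor cells, 1,000/well, exposed 2 h at 37 C to titrations up to 46 uM final.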

[4] = target: Mitogen-activated protein kinase 10 (Mus musculus) (UniProt Q61831); experiment: JNK3 AlphaScreen Assay (AID 530; active = well fitted curve in either direction with a large enough effect, not every such curve was filed as active;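 note: kinase came from lysate of stimulated human HepG2 cells; signal reports phosphorylation of biotinylated GST-cJun 1-79 at Ser73 with 10 µM ATP; series mostly up to about 57 µM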)
In short: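 Kinase buffer: 20 mM Tris-HCl pH 7.6, 10 mM MgCl2, 1 mM DTT, 0.1 mM Na3VO4, 0.01% Tween-20; ATP 10 uM. Substrate biotin-GST-cJun(1-79), enzyme from activated HepG2 lysates. Detection by Ser73 phospho-antibody AlphaScreen.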

[5] = target: 3',5'-cyclic-AMP phosphodiesterase 4B (Homo sapiens) (UniProt Q07343); experiment: qHTS Assay for Inhibitors of PDE-IV (AID 607; active = well fitted activation curve with a large enough effect in the main read-out, with a control signal flat, not every such curve was filed as active)
In short: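 HEK293 ACTOne cells with CNG channel (1000/well), endogenous PDE4; membrane potential dye, compounds up to 22.9 uM final. Fluorescence Ex 535/Em 590; RO 20-1724 (100 uM final) as reference.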

[6] = target: Cytochrome P450 3A4 (Homo sapiens) (UniProt P08684); experiment: qHTS Assay for Activators of Cytochrome P450 3A4 (AID 885); note: nearly all actives have a fitted effect of over 65% in size
In short: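 Human CYP3A4 dealkylates Luciferin-PPXE to luciferin, which luciferase detection converts to light. Substrate was at its KM (25uM), buffer 200mM KPO4, reaction 60 min at RT.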

[7] = target: Ubiquitin carboxyl-terminal hydrolase 1 (Homo sapiens) (UniProt O94782); experiment: Inhibitors of USP1/UAF1: Pilot qHTS (AID 504865);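 note: rhodamine fluorescence freed from ubiquitin-rhodamine substrate followed over time; top concentration of the series differs between compounds; nearly all actives have a fitted effect of over 35% in size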
In short: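 1nM USP1/UAF1 + cpd, 15 min RT; start w/ Ub-Rho 150nM final; kinetic FL 480/540 nm, 6 reads q60 s. Buffer 50mM HEPES pH 7.8, 0.5mM EDTA, 1mM TCEP, 0.01% Tween-20, 0.1 mg/ml BSA.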

[8] = target: DNA dC->dU-editing enzyme APOBEC-3G (Homo sapiens) (UniProt Q9HC16); experiment: qHTS for inhibitors of Vif-A3G interactions: Validation (AID 588379)
In short: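 Yellow fluorescence (Ex 488, Em 500-530) of Vif-coexpressing HeLa A3G-eYFP cells, scanned by Acumen cytometer, reports blocked A3G degradation. Cells plated at 700/well overnight at 37 deg C before compound addition, then a further overnight compound incubation at 37 deg C.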

[9] = tested on: Zika virus NS2B-NS3 protease; experiment: Primary screen GU AMC qHTS for Zika virus inhibitors (AID 1347154); note: nearly all actives have a fitted effect of over 70% in size
In short: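 Fluorogenic AMC-substrate cleavage by noncovalent NS2B-NS3 protease complex (25 nM, pH 8.0 Tris buffer with Tween 20) followed for 15 minutes at room temperature (~20% conversion). Percent inhibition from ex340/em450 signal change, fitted by 4-parameter Hill equation.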

[10] = Primary qHTS for small molecule stabilizers of the endoplasmic reticulum resident proteome: Secreted ER Calcium Modulated Protein (SERCaMP) assay (AID 1508630)
In short: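 The SH-SY5Y reporter protocol was run at 3 concentrations up to 38.3 uM (primary) or 11 concentrations (follow-up): 16 h compound, 100 nM thapsigargin for 4 h, then extracellular luciferase luminescence.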

[11] = target: Cytochrome P450 2C9 (Homo sapiens) (UniProt P11712); experiment: qHTS Assay for Inhibitors and Substrates of Cytochrome P450 2C9 (AID 883); note: potency is the fitted concentration of half-maximal effect; nearly all actives have a fitted effect of over 60% in size
In short: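 Luminescent read-out of deoxyluciferin hydroxylation, normalized to 57uM sulphaphenazole (AC100). Reaction: 10nM enzyme, 100uM Luciferin-H (equal to KM), 25mM KPO4, 10 min compound preincubation, then 60 min with NADPH regeneration, both at 37C.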

[12] = target: Cytochrome P450 2C19 (Homo sapiens) (UniProt P33261); experiment: qHTS Assay for Inhibitors and Substrates of Cytochrome P450 2C19 (AID 899); note: potency is the fitted concentration of half-maximal effect; nearly all actives have a fitted effect of over 60% in size
In short: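 Luminescence readout of luciferin formed from 10uM Luciferin-H EGE (KM level) by 5 nM CYP2C19 in 50mM KPO4. 60 min NADPH-driven reaction at 37C after 10 min compound preincubation; data scaled to 57uM ketoconazole inhibition.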

[13] = target: Cytochrome P450 3A4 (Homo sapiens) (UniProt P08684); experiment: qHTS Assay for Inhibitors and Substrates of Cytochrome P450 3A4 (AID 884); note: potency is the fitted concentration of half-maximal effect; nearly all actives have a fitted effect of over 50% in size
In short: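 Luminescent readout of luciferin produced by CYP3A4 (20 nM) dealkylation of Luciferin-PPXE, 25 uM (its KM). NADPH-driven reaction ran 60 min at RT after 10 min compound preincubation; data scaled to 57 uM ketoconazole as 100% inhibition.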

[14] = target: Cytochrome P450 2D6 (Homo sapiens) (UniProt P10635); experiment: qHTS Assay for Inhibitors and Substrates of Cytochrome P450 2D6 (AID 891); note: potency is the fitted concentration of half-maximal effect; nearly all actives have a fitted effect of over 60% in size
In short: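 Luminescent read-out of luciferin formed by 5 nM human CYP2D6 demethylating 30 uM Luciferin-ME EGE (Km level) over 60 min at room temperature after NADPH regeneration addition. Data normalized to full inhibition by 1.43 uM quinidine.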

Cytochrome P450 1A2 (Homo sapiens), sequence (P05177 whole entry, looked up): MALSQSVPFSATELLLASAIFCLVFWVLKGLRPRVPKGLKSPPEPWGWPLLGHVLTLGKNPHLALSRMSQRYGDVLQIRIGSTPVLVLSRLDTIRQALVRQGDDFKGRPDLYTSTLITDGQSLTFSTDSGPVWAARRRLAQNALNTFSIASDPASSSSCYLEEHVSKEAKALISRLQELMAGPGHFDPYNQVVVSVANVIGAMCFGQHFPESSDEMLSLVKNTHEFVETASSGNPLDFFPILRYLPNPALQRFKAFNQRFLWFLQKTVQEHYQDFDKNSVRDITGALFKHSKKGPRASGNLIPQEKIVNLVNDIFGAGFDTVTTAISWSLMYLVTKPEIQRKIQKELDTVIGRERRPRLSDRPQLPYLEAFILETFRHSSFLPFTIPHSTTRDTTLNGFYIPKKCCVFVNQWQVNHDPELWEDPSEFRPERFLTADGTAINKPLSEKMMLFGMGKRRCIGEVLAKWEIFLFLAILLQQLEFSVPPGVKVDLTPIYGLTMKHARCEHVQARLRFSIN
3',5'-cyclic-AMP phosphodiesterase 4B (Homo sapiens), sequence (Q07343 whole entry, looked up): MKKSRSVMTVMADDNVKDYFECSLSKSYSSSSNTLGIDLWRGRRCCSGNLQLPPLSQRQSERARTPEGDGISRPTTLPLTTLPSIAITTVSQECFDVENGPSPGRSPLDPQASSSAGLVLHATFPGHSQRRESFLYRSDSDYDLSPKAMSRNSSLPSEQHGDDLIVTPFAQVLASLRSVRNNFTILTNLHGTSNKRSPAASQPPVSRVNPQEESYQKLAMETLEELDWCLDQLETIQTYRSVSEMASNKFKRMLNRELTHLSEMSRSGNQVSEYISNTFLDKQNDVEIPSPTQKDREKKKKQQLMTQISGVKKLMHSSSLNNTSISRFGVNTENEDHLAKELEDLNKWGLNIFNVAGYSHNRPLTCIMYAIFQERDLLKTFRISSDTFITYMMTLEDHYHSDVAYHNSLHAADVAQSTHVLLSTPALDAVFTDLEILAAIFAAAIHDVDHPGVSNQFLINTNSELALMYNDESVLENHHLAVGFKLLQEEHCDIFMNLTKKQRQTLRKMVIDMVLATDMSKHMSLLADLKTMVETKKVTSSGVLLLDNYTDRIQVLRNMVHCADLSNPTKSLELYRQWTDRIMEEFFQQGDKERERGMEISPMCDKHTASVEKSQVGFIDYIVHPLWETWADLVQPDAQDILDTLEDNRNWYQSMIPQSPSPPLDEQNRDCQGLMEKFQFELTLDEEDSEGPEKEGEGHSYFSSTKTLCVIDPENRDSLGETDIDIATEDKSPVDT
Glucocorticoid receptor (Homo sapiens), sequence (P04150 whole entry, looked up, the tested form may be a part): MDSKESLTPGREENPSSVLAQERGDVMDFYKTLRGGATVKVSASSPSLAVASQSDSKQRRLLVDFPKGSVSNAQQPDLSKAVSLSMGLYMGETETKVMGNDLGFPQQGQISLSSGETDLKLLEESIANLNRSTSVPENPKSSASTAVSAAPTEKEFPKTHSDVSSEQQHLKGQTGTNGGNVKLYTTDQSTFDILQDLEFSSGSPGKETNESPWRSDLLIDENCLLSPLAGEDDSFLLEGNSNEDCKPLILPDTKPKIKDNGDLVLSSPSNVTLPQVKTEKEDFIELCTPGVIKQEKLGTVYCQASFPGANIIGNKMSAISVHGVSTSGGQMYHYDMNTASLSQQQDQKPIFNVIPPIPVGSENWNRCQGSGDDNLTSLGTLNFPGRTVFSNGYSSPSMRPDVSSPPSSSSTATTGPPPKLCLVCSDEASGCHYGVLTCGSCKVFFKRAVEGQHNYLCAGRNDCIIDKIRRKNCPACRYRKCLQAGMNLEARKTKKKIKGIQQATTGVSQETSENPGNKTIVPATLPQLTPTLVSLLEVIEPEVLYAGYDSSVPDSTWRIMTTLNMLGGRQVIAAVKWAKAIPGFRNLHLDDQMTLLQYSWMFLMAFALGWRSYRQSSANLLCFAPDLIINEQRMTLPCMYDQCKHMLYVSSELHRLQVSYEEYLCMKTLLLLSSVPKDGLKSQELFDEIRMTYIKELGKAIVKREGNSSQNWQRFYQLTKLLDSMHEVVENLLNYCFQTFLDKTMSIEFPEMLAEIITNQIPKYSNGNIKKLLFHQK
DNA dC->dU-editing enzyme APOBEC-3G (Homo sapiens), sequence (Q9HC16 whole entry, looked up): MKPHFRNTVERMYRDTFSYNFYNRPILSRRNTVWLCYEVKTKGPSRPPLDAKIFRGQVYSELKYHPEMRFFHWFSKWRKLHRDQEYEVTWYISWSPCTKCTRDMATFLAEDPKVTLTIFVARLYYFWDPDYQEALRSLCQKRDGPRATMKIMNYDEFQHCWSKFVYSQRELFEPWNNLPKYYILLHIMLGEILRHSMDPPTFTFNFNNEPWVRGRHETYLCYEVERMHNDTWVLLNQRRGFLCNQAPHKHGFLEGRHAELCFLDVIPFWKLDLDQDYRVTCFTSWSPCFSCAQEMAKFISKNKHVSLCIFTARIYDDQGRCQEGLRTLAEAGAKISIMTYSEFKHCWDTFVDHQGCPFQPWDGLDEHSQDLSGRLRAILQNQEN
Cytochrome P450 2C19 (Homo sapiens), sequence (P33261 whole entry, looked up): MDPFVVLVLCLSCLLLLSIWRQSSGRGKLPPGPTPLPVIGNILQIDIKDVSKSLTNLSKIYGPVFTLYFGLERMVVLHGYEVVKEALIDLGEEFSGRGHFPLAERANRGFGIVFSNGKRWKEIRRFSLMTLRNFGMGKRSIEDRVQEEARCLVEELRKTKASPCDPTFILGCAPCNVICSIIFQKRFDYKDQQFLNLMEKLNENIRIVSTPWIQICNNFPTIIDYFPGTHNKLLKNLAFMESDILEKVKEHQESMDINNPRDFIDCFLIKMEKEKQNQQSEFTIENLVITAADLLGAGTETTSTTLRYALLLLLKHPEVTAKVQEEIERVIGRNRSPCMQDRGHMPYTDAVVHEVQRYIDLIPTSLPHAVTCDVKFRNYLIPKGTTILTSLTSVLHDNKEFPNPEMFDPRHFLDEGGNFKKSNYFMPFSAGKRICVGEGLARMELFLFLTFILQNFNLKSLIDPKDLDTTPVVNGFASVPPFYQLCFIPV
Cytochrome P450 3A4 (Homo sapiens), sequence (P08684 whole entry, looked up): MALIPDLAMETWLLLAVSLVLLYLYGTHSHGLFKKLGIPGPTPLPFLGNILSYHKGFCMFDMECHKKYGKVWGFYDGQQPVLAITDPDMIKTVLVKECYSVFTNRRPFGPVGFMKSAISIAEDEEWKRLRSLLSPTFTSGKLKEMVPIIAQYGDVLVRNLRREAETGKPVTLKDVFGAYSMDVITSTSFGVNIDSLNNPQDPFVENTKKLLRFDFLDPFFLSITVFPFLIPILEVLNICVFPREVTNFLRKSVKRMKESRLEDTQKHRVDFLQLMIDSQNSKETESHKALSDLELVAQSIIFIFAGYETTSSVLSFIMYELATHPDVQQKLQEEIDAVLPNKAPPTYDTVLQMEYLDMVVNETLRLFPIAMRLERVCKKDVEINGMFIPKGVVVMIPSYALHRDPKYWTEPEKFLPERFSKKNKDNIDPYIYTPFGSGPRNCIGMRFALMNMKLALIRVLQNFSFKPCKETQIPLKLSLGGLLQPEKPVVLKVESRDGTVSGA
Ubiquitin carboxyl-terminal hydrolase 1 (Homo sapiens), sequence (O94782 whole entry, looked up): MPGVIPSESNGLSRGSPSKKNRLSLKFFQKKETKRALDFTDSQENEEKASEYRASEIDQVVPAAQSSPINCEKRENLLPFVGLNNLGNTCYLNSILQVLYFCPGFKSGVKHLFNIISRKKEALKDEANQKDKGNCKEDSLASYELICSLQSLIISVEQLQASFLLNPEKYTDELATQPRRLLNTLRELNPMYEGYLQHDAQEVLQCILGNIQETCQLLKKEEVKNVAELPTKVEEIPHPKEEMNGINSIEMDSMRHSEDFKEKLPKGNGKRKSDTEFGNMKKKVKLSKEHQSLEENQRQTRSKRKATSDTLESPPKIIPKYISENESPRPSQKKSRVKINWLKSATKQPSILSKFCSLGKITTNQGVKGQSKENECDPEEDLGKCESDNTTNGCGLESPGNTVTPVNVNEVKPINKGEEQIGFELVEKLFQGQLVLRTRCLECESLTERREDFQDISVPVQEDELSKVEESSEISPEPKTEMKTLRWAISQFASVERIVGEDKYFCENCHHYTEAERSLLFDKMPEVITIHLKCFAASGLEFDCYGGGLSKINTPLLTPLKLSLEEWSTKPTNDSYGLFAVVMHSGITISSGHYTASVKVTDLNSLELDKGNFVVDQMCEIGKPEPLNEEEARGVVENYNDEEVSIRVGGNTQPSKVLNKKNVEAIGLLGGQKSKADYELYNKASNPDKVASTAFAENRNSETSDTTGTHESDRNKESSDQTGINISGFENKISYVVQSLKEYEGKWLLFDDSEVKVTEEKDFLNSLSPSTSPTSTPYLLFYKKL
Cytochrome P450 2C9 (Homo sapiens), sequence (P11712 whole entry, looked up): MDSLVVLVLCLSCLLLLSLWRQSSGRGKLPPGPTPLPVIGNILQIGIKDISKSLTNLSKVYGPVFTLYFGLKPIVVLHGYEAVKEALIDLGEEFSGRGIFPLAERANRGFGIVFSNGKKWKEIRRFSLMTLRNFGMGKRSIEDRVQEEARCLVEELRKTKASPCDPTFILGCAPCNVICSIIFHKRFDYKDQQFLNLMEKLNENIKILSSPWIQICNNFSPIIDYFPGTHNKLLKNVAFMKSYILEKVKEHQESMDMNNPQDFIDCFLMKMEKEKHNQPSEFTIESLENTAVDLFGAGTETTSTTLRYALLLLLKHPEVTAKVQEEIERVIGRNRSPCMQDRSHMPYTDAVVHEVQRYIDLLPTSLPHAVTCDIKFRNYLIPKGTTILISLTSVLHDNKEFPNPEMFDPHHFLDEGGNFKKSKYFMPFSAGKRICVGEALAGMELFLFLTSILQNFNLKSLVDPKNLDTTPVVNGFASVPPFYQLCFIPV

Q: Which results are given for CC1(C)CC(=O)C([C@H]2C3=C(CC(C)(C)CC3=O)Oc3ccccc32)C(=O)C1?
A: Potency [1]: inactive; Potency [2]: > 46 µM; Potency [3]: > 46 µM; Potency [4]: inactive; Potency [5]: inactive; Potency [6]: inactive; Potency [7]: inactive; Potency [8]: inactive; Potency [9]: inactive; Potency [10]: inactive

Q: What does the source list for N[C@H](Cn1ccc(=O)n(Cc2ccccc2C(=O)O)c1=O)C(=O)O?
A: Potency [1]: inactive; Potency [2]: > 46 µM; Potency [3]: > 46 µM; Potency [4]: inactive; Potency [5]: inactive; Potency [7]: inactive; Potency [8]: inactive; Potency [9]: inactive; Potency [10]: inactive

Q: With CSc1nc(NC2CCCC2)c([N+](=O)[O-])c(NC2CCCC2)n1 as the compound, how does the Potency [1] read?
A: 3.98 µM (active)

Q: What about the Potency [2] of the same compound?
A: > 46 µM

Q: What about the Potency [3] of the same compound?
A: > 46 µM

Q: What about the Potency [4] of the same compound?
A: inactive

Q: What about the Potency [5] of the same compound?
A: inactive

Q: And the Potency [11]?
A: 2 µM (active)

Q: What about the Potency [12] of the same compound?
A: 5.01 µM (active)

Q: And the Potency [8]?
A: inactive

Q: What about the Potency [9] of the same compound?
A: inactive

Q: What about the Potency [10] of the same compound?
A: inactive

Q: With CC(=O)NCCc1c(Cc2ccccc2)[nH]c2ccccc12 as the compound, how does the Potency [1] read?
A: 12.6 µM (active)

Q: What about the Potency [2] of the same compound?
A: > 46 µM

Q: What about the Potency [3] of the same compound?
A: > 46 µM

Q: And the Potency [5]?
A: inactive

Q: And the Potency [13]?
A: 7.94 µM (active)

Q: And the Potency [6]?
A: inactive

Q: What about the Potency [8] of the same compound?
A: inactive

Q: And the Potency [9]?
A: inactive

Q: What about the Potency [10] of the same compound?
A: inactive

Q: For CCCCOC(=O)c1cc2c(cn1)[nH]c1ccccc12, which Potency [1] is on record?
A: 0.158 µM (active)

Q: And the Potency [2]?
A: > 46 µM

Q: What about the Potency [3] of the same compound?
A: > 46 µM

Q: What about the Potency [4] of the same compound?
A: inactive

Q: And the Potency [11]?
A: 7.94 µM (active)

Q: What about the Potency [6] of the same compound?
A: inactive

Q: What about the Potency [12] of the same compound?
A: 5.01 µM (active)

Q: What about the Potency [8] of the same compound?
A: inactive

Q: And the Potency [9]?
A: inactive

Q: And the Potency [10]?
A: inactive

Q: With COc1cccc(C=NC=Nc2cccc(OC)c2)c1 as the compound, how does the Potency [1] read?
A: 1 µM (active)

Q: What about the Potency [2] of the same compound?
A: > 46 µM

Q: And the Potency [3]?
A: > 46 µM

Q: What about the Potency [6] of the same compound?
A: inactive

Q: And the Potency [8]?
A: inactive

Q: What about the Potency [9] of the same compound?
A: inactive

Q: And the Potency [10]?
A: inactive

Q: With COc1ccc2[nH]c(C(=O)c3ccccc3)cc2c1 as the compound, how does the Potency [1] read?
A: 0.1 µM (active)

Q: What about the Potency [2] of the same compound?
A: > 46 µM

Q: And the Potency [3]?
A: > 46 µM

Q: What about the Potency [8] of the same compound?
A: inactive

Q: And the Potency [9]?
A: inactive

Q: And the Potency [10]?
A: inactive

Q: For COc1cc(COc2cc(N)c(Cl)cc2C(=O)CCC2CCN(CCNS(C)(=O)=O)CC2)cc(OC)c1, which Potency [1] is on record?
A: inactive

Q: And the Potency [2]?
A: > 46 µM

Q: What about the Potency [3] of the same compound?
A: > 46 µM

Q: What about the Potency [4] of the same compound?
A: inactive

Q: And the Potency [13]?
A: 2 µM (active)

Q: What about the Potency [6] of the same compound?
A: inactive

Q: What about the Potency [14] of the same compound?
A: 0.794 µM (active)

Q: What about the Potency [8] of the same compound?
A: inactive

Q: And the Potency [9]?
A: inactive

Q: What about the Potency [10] of the same compound?
A: inactive

Q: What does the source list for CCc1cc2c(c(CC)n1)CCC(=O)N2Cc1ccc(-c2ccccc2-c2nn[nH]n2)cc1?
A: Potency [1]: inactive; Potency [2]: > 46 µM; Potency [3]: > 46 µM; Potency [4]: inactive; Potency [6]: inactive; Potency [12]: 5.01 µM (active); Potency [8]: inactive; Potency [9]: inactive; Potency [10]: inactive

Reference: PubChem BioAssay (NCATS)
